Assay [1] is described as follows: qHTS assay for small molecule agonists of the p53 signaling pathway (AID 651631; calls by dose curve; further: nearly all actives have a fitted effect of over 15% in size; further: potency means the concentration at half of the fitted maximal effect). A digest of the protocol: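 HCT-116 p53RE-bla reporter line, 16 h compound treatment at 37 °C, then fluorescence after 2 h with B/G FRET substrate.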
(In general: qHTS replaces the single test concentration by a dilution series.)

Assay [2] in a line: qHTS assay for small molecules that induce genotoxicity in human embryonic kidney cells expressing luciferase-tagged ATAD5 (AID 651632). Further: nearly all actives have a fitted effect of over 15% in size. A digest of the protocol: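 Genotoxicity read-out via ATAD5-luciferase: HEK293T cells, 16 hr compound incubation at 37C, Amplite detection.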
Assay [3] is described as follows: qHTS assay for small molecule agonists of the p53 signaling pathway - cell viability (AID 651633; calls by dose curve; further: nearly all actives have a fitted effect of over 30% in size; further: potency means the concentration at half of the fitted maximal effect). A digest of the protocol:
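Viability counter-read: CellTiter-Glo luminescence (30 min, room temperature) in the same p53RE-bla plates. These plates had been exposed to compounds for 16 h at 37 C.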

The nature of assay [4]: qHTS assay for small molecules that induce genotoxicity in human embryonic kidney cells expressing luciferase-tagged ATAD5 - cell viability (AID 651634; calls by dose curve; further: nearly all actives have a fitted effect of over 25% in size). A digest of the protocol:
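Live-cell protease activity (CellTiter-Fluor, fluorescence) indicates viability. HEK293T cells with luciferase-tagged ATAD5; 15.5 hr compound treatment at 37C.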

Assay [5] can be described thus: qHTS assay for small molecule disruptors of the mitochondrial membrane potential - cell viability (AID 720634; calls by dose curve;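 further: human HepG2 liver cancer cells; series mostly up to about 83 µM; nearly all actives have a fitted effect of over 20% in size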). In short, it runs like this: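 Human hepatoma HepG2 cells were treated for 1 hr with test chemicals, then given m-MPI dye and CellTiter-Glo. Cell viability reflects luminescence proportional to cellular ATP.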
Assay [6] can be described thus: qHTS assay to test for compound auto fluorescence at 590 nm (red) in HepG2 cells (AID 720674). In short, it runs like this: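 We screened compounds on adherent HepG2 cells, incubating them for an hour at 37 C in 5% CO2 before reading emission at 590 nm under 540 nm excitation; values reflect equivalence to Rose Bengal sodium fluorescence.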
Assay [7] in a line: qHTS assay to test for compound auto fluorescence at 535 nm (green) in HepG2 cells (AID 720675).
Assay [8] can be described thus: qHTS assay to test for compound auto fluorescence at 460 nm (blue) in HEK293 cells (AID 720678). In short, it runs like this: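 HEK293 cells (2,000 per well, medium with 10% dialyzed FBS) attached for 4-5 hr at 37C, then received compound and stood overnight at 37C, 5% CO2. Blue fluorescence was read at Ex/Em 405/460 nm and expressed relative to triamterene.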
Assay [9] can be described thus: qHTS assay to test for compound auto fluorescence at 590 nm (red) in HEK293 cells (AID 720679). In short, it runs like this: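 HEK293 cells (2,000/well, medium with 10% dialyzed FBS) attached for 4-5 hr at 37C, received 23 nL compound and were incubated overnight at 37C, 5% CO2. Red fluorescence was then read at 540/590nm Ex/Em, referenced to Rose Bengal sodium.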

Assay [10] is described as follows: qHTS assay to test for compound auto fluorescence at 460 nm (blue) in HEK293 cell free culture (AID 720681). In short, it runs like this: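 Blue fluorescence (Ex 405/Em 460 nm, triamterene-equivalent) was read immediately after pin transfer of compound or DMSO into medium (DMEM, 10% FBS) without cells.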
The nature of assay [11]: qHTS assay to test for compound auto fluorescence at 535 nm (green) in HEK293 cell free culture (AID 720682). A digest of the protocol: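 Steps: dispense DMEM/10% FBS into empty wells; pin in compound or DMSO; measure fluorescence at 485/535 nm. Values are fluorescein equivalents.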
The nature of assay [12]: qHTS assay to test for compound auto fluorescence at 590 nm (red) in HEK293 cell free culture (AID 720683). A digest of the protocol: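 Red-channel autofluorescence of compounds in culture medium (DMEM, 10% FBS), no cells, measured at 540/590 nm. Rose Bengal sodium is the reference fluorophore for equivalence.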
The nature of assay [13]: qHTS assay to test for compound auto fluorescence at 590 nm (red) in HepG2 cell free culture (AID 720684). A digest of the protocol:
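Plate contents were MEM with 10% FBS plus test compound or DMSO, no cells. Fluorescence was recorded with 540 nm excitation and 590 nm emission.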

Assay [14] in a line: qHTS assay to test for compound auto fluorescence at 535 nm (green) in HepG2 cell free culture (AID 720686).
Assay [15] can be described thus: qHTS assay to test for compound auto fluorescence at 460 nm (blue) in HepG2 cells (AID 720687). A digest of the protocol:
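Blue-channel autofluorescence (Ex/Em 405/460 nm, triamterene-equivalent) was measured after 1 hr compound exposure at 37 C, 5% CO2. Cells were HepG2, plated overnight at 37 C in MEM plus 10% FBS.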

Assay [16] addresses Glucocorticoid receptor (Homo sapiens) (UniProt P04150). Briefly: qHTS assay to identify small molecule agonists of the glucocorticoid receptor (GR) signaling pathway (AID 720691; active means well fitted activation curve with a large enough effect in the signal ratio in the repeat runs, not every such curve was filed as active; the % refers to the signal ratio). A digest of the protocol: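 Beta-lactamase reporter activity, read as fluorescence intensity, was measured in GR-bla HeLa cells exposed to compounds for 18 h at 37 C and then loaded with LiveBLAzer B/G FRET substrate for 2 h at room temperature.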

Assay [17] shares this target. Briefly: qHTS assay to identify small molecule antagonists of the glucocorticoid receptor (GR) signaling pathway (AID 720692; active means well fitted inhibition curve with a large enough effect in the signal ratio in the repeat runs, not every such curve was filed as active; the % refers to the signal ratio). In short, it runs like this:
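Fluorescence from cleaved LiveBLAzer B/G FRET substrate reports GRE-driven beta-lactamase in HeLa cells; compounds are tested against 5 nM dexamethasone (final) over 18 h at 37 C, substrate incubation 2 h at room temperature.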

Assay [18] is described as follows: qHTS assay to test for compound auto fluorescence at 535 nm (green) in HEK293 cells (AID 720680).
Assay [19] in a line: qHTS assay to test for compound auto fluorescence at 460 nm (blue) in HepG2 cell free culture (AID 720685). In short, it runs like this: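 Compound (23 nL) or DMSO pinned into cell-free MEM with 10% FBS; blue fluorescence read at 405/460 nm excitation/emission, expressed as auto-fluorescence equivalency to triamterene.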
Assay [20] is described as follows: qHTS assay for small molecule disruptors of the mitochondrial membrane potential (AID 720635). Further: potency means the concentration at half of the fitted maximal effect. A digest of the protocol:
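Mitochondrial membrane potential tracked with Mito-MPS dye, red aggregates (ex 540/em 590 nm) against green monomers (ex 490/em 535 nm). Compound treatment 1 hr at 37C, dye 30 min in HepG2.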

Each structure is given as a SMILES string. Values without a mark were called inactive. Records with an inconclusive call do not appear. Active and inactive are the calls of the source. Unless noted, the call rests on the fitted dose curve; in most records, active means well fitted curve in the direction sought with a large enough effect in the repeat runs; inconclusive means weak or mixed curves; inactive means no such curve, though single readings can be large; an effect the other way counts as inactive or inconclusive.
On the % scale 0 is the no-effect control and ±100 the full control effect.

Glucocorticoid receptor (Homo sapiens), sequence (P04150 whole entry, looked up): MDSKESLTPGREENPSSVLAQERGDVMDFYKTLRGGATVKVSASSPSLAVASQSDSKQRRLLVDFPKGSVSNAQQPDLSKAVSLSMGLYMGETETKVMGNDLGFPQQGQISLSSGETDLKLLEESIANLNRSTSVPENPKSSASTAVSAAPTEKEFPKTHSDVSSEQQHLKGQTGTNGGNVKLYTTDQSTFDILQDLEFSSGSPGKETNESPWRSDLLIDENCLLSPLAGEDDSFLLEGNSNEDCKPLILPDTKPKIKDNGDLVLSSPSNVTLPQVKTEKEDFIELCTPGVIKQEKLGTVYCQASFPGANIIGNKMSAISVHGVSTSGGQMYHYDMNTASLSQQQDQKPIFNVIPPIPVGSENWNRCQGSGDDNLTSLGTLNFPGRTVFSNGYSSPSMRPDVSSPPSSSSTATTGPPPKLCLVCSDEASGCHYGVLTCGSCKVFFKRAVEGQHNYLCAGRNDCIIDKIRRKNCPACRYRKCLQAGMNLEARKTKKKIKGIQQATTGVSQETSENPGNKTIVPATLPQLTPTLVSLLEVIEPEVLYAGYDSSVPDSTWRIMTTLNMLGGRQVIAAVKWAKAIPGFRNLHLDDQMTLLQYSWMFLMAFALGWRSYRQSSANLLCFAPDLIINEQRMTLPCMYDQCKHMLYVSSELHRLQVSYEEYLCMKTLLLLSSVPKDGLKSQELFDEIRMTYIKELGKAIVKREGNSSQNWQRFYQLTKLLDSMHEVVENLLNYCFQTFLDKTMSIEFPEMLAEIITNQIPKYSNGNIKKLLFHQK

As to `Oc1cccc(O)c1O`, the Potency entry in [1], in assay [2], in [3], in assay [4], in [5] and in assay [8] was “inactive” each time. The Potency entry in [10], in assay [15], in [16] and in [17] was “inactive” each time. The result in assay [6], in [7], in assay [9], in [11], in [12] and in [13] was inactive. In addition, the outcome in assay [14] was inactive.
For `CCC1NC(=O)c2cc(S(N)(=O)=O)c(Cl)cc2N1` (stereo unspecified), the Potency entry in assay [1], in [3], in assay [4], in assay [5], in assay [16] and in assay [17] was “inactive” each time. The fluorescence, relative to Rose Bengal in [6] is 0.403% [at 18.6 µM]. Besides, the fluorescence, % of fluorescein control in [7] was 0.161% [at 18.6 µM]; in assay [14], 0.0837% [at 18.6 µM]. Besides, the fluorescence, % of triamterene in assay [8] was -0.286% [at 18.6 µM]. Further, the fluorescence, % of fluorescent control is -0.132% [at 18.6 µM] in [9]; -0.0955% [at 18.6 µM] in assay [10]; -0.121% [at 18.6 µM] in assay [12]; -0.0342% [at 18.6 µM] in assay [19]; -0.0496% [at 18.6 µM] in assay [15]. In assay [18], the fluorescence, % of fluorescein was -0.0959% [at 18.6 µM]. Also, in assay [13], the fluorescence, % of Rose Bengal was -0.427% [at 18.6 µM].
For the compound `CCCCCC[C@@H](O)C/C=C\CCCCCCCC(=O)OCC(O)CO` (stereo partly specified), the Potency entry in assay [1], in assay [3], in [4], in assay [5], in [8] and in [10] was “inactive” each time. For the same compound, the Potency entry in assay [15] and in assay [16] was “inactive” in each case. Besides, the call in [6], in assay [7], in assay [9], in assay [18], in assay [11] and in assay [12] was inactive. For the same compound, the compound was called inactive in assay [13] and in assay [14].
Take `Clc1cc(Cl)nc(Cl)n1`: the Potency entry in [1], in assay [3], in assay [5], in [20], in assay [8] and in assay [10] was “inactive” each time. In addition, the Potency result in assay [15] is “inactive”. Also, the compound was classed as inactive in assay [6], in assay [7], in assay [9], in [18], in assay [11] and in [12]. In addition, the call in assay [13] and in assay [14] was inactive.
Turning to `CCCCCCNC(=O)n1cc(F)c(=O)[nH]c1=O`, the Potency was 1.5 µM (active) in [1] and 0.668 µM (active) in [3]. Further, the Potency result in assay [5], in assay [8], in assay [10], in assay [19], in assay [15] and in assay [16] was “inactive” in each case. For the same compound, the call in assay [6], in assay [7], in assay [9], in [11], in [12] and in [13] was inactive. Further, the call in assay [14] was inactive.
As for `C=CC(=O)[O-].C=CC(=O)[O-].[Zn+2]`, the Potency result in [1], in assay [3], in assay [5], in assay [10], in [19] and in assay [15] was “inactive” in each case. In addition, the Potency result in assay [16] and in [17] was “inactive” throughout. The compound was called inactive in assay [7], in assay [9], in assay [18], in [11], in assay [12] and in [13]. Moreover, in assay [14], the compound was classed as inactive.
`NC1[C@H]2CN(c3nc4c(cc3F)c(=O)c(C(=O)O)cn4-c3ccc(F)cc3F)C[C@@H]12` (stereo partly specified): the Potency in assay [1] was 29.8 µM (active). Further, the Potency entry in assay [3], in assay [5], in assay [8], in [10], in assay [15] and in assay [16] was “inactive” each time. For the same compound, the Potency entry in assay [17] was “inactive”. In addition, the compound was called inactive in assay [6], in assay [7], in assay [9], in assay [11], in [12] and in [13]. In addition, the result in [14] was inactive.
With `C/C=C(/C(=C/C)c1ccc(O)cc1)c1ccc(O)cc1`, the values for the Potency in assay [1] and in [20] were 3.2 µM (active) and 9.02 µM (active), respectively. Moreover, the Potency entry in assay [5] and in assay [16] was “inactive” each time. Also, in [6], the fluorescence, relative to Rose Bengal is 0.479% [at 18.6 µM]. Besides, the fluorescence, % of fluorescein control was 0.154% [at 18.6 µM] in [7] and -0.0063% [at 18.6 µM] in [14]. Further, in [8], the fluorescence, % of triamterene is 0.118% [at 18.6 µM]. The fluorescence, % of fluorescent control is 0.023% [at 18.6 µM] in [9]; 0.115% [at 18.6 µM] in assay [10]; 0.121% [at 18.6 µM] in assay [12]; -0.0042% [at 18.6 µM] in assay [19]; 0.0165% [at 18.6 µM] in assay [15]. Besides, the fluorescence, % of fluorescein in assay [18] was 0.128% [at 18.6 µM]. Besides, the activity change in assay [11] was -0.004% [at 18.6 µM]. Also, in assay [13], the fluorescence, % of Rose Bengal was 0.0319% [at 18.6 µM].

Values taken from PubChem BioAssay (Tox21).
